Results on 24 sequences are retold here after the supplement of paper PMC11417369.

± gives the standard deviation of the averaged measurements. Over roughly 25,000 sequences, “ln(normalized median fluorescence intensity)” has its median near 8.6; the highest 2% begin near 10. What follows is part of a selection rich in the highest values, with near analogues and random picks from the rest.

In this assay the test system is PfAP2-EXP AP2 domain (GST-tagged). The experiment in a line: gcPBM binding intensity (ln(normalized median fluorescence intensity)); higher = stronger DNA binding. The procedure, abridged:
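The binding buffer was 1× PBS containing 1% milk, 0.2 mg/ml BSA, 0.5% salmon testes DNA and 0.03% Triton X-100. In it, GST-tagged P. falciparum DNA-binding domains expressed in E. coli were applied for 1 h to an Agilent 4 × 180k array of primer-extended double-stranded 36-bp intergenic genomic probes plus negative controls. Binding intensity, read with Alexa488 anti-GST antibody and a 488 nm scan, is the highest Masliner-normalised natural-log median intensity across replicate spots of either probe orientation.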
For the sequence “AAATTATTAAAAAAAAGTACATATATATATATATAT [XGTACX_site8313]”, the “gcPBM binding intensity (ln)” value was determined as 10.4 ± 0.25.
For “AAACAAAAAAAATAAGCACACATATATATATATATA [CACACA_site8173]” the value was 10.1 ± 0.26; for “TAATACCATAACAAGTGTACATAAATAATTATTGTA [XGTACX_site4949]”, 8.8 ± 0.44.
“ATATTTAAATATATTTATATATATAAAAAAAAATAT [GTGCAC_negctrl_site312]”: the “gcPBM binding intensity (ln)” value turned out to be 8.56 ± 0.39.
With “AAAAAAATCACATAATATACTTTATTTTATTTTGTA [GTGCAC_negctrl_site562]”, the “gcPBM binding intensity (ln)” value came to 7.89 ± 0.33.
Consider “ATGTAGATATATATCTGTACGTATATGTAAATATTA [XGTACX_site1516]”, for which the “gcPBM binding intensity (ln)” value is 8.72 ± 0.35.
With “TGTATGAAATATATTACACACATATATAATATATAT [CACACA_site793]”, the “gcPBM binding intensity (ln)” value was 8.36 ± 0.3.
For the sequence “CATACACCCATACATACACACATACATACACCCATA [CACACA_site5124]”, the “gcPBM binding intensity (ln)” value amounted to 8.67 ± 0.47.
As for “TTAATAAAAGCCCATGCACACCTTAGAAAGTTTTAT [CACACA_site8003]”, the “gcPBM binding intensity (ln)” value is 8.43 ± 0.45.
Next, “GTACATACATAAAACACACACATATATATATATATA [CACACA_site1826]”: 10.2 ± 0.75.
“AGGCACGTGTTATATACACACATAATCAAATAAACT [CACACA_site7852]”: the “gcPBM binding intensity (ln)” value turned out to be 8.76 ± 0.56.
On to “AATGTATATATATATATATATATATATATTTATTTA [CACACA_negctrl_site113]”, for which the “gcPBM binding intensity (ln)” value was found to be 8.43 ± 0.14.
Turning to “TTTTTAAAACATATCACACATATATATATATATATA [CACACA_site5991]”, the “gcPBM binding intensity (ln)” value is 10.3 ± 0.41.
Take “TAAAAAATAAATATATGTACATATTTATTTTTTTTT [XGTACX_site850]”: the “gcPBM binding intensity (ln)” value turned out to be 8.21 ± 0.35.
For “AAAAATTTAAGTGGGGGTACATTTTTTTAACACCTT [XGTACX_site1093]” the value was 9.46 ± 0.48; for “ATAAATATACATTATACCGACCATGTGGATATTATA [XGTACX_negctrl_site241]”, 8.43 ± 0.49; for “AAGCATAAAGTATATAGTACATATATATATATATAT [XGTACX_site2945]”, 10.2 ± 0.26.
As to “TTTATATATATAAATATGTAGATAACAATATTCTGA [TGCATGCA_negctrl_site554]”, the “gcPBM binding intensity (ln)” value came to 8.16 ± 0.44.
With “TTTATTATATTTTTTTGTACATATTGATGTATATAA [XGTACX_site6527]”, the “gcPBM binding intensity (ln)” value came to 8.59 ± 0.28.
For the sequence “TAATATTCAATTATACGTACACATATATATATATAT [XGTACX_site4245]”, the “gcPBM binding intensity (ln)” value stood at 10.2 ± 0.2.
With “ATGATTTGTCTGAAATGTACATATATATATATATAT [XGTACX_site5247]”, the “gcPBM binding intensity (ln)” value stood at 10.3 ± 0.47.
For “TTTTGCTTTTTTTTTCTTTTTTGTTTTATATATATT [CACACA_negctrl_site103]” the value was 8.51 ± 0.53; for “ATATATATATATGTATGTACACATATTTTTTAACTT [XGTACX_site431]”, 10.42 ± 0.042.
For “CTTTGTAGTTGGTCCACACACATATCTGGAAGAATA [CACACA_site4834]”, the “gcPBM binding intensity (ln)” value amounted to 8.54 ± 0.39.
